Compound activity from PubChem.
IL-1B inflam inh: inhibitors of inflammasome signaling (IL-1 beta secretion); THP-1 LPS/ATP IL-1B secretion, AlphaLISA, 16 h; hits give low values; activity change, % at 57.5 µM; 360,000 compounds, 4.7% hits; AID 743279; in the data active = activity change below about -50%; inconclusive = mostly about -30% to -49%; also: % is scaled to controls: 0 for no effect and ±100 for the full control effect
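Secreted IL-1B measured by AlphaLISA bead assay after 16 h compound exposure of THP-1 cells; compounds (final up to 57.5 uM) added 1 h before LPS (250 ng/mL) and ATP (1.25 mM) stimulation; lower signal means less secretion.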
HepG2 tox-1: HepG2 cytotoxicity, counter-screen for TGF-b inhibitors; HepG2 CAGA-GFP viability, ATP luminescence, 18 h; Potency, µM (doses to about 46.1 µM), for the others: at the highest dose activity change, negative = cytotoxicity, hits mostly cytotoxic; AID 588856; 410,000 compounds, 0.76% hits; also: potency is read from the fitted curve at half-maximal effect
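HepG2 CAGA-GFP cells (1000/well, DMEM with 1% FBS) received compound, then TGF-beta at 500 pg/mL final, and were incubated 18 hours at 37 degrees C. Viability was read by CellTiter-Glo luminescence. Media-only wells were set as complete cell-killing and DMSO as no toxicity.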
S2 tox: reduces viability in counter-screen for ATXN expression inhibitors; Potency, µM (series often up to 56.7 µM), actives largely listed as cytotoxic; AID 651635; 400,000 compounds, 0.49% hits; S2 cells (HEK-293 line with an ATXN2-luciferase reporter) viability, CellTiter-Fluor protease fluorescence, 24 h; also: potency is read from the fitted curve at half-maximal effect; nearly all actives have a fitted effect of over 40% in size
ATXN2 expr inh: ATXN2 expression inhibition | HEK-293 ATXN2-luciferase reporter, luminescence, 24 h | 360,000 compounds, 0.72% hits | AID 1745845 | Potency, µM (series often up to 57 µM), inactives show at the highest dose activity change, negative = inhibition, most hits filed as inhibitors; also: potency is read from the fitted curve at half-maximal effect; % is scaled to controls: 0 for no effect and ±100 for the full control effect; nearly all actives have a fitted effect of over 55% in size
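qHTS (up to 57 uM final) was run with 24 h compound exposure of reporter cells at 37 °C. Each well was multiplexed: SteadyGlo luminescence measured ATXN2-luciferase expression after a fluorogenic Gly-Phe-AFC viability readout (25 uM final).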
TGFb inhibitor: TGF-b pathway inhibition. HepG2 CAGA-GFP TGF-b/SMAD3 reporter, GFP fluorescence, 18 h; TGF-beta stimulated, 500 pg/mL final. 410,000 compounds, 1.2% hits. AID 588855. Potency, µM (highest dose often 46.1 µM), for inactives: top-dose activity, negative = inhibition, most hits filed as inhibitors; also: potency is read from the fitted curve at half-maximal effect; % is scaled to controls: 0 for no effect and ±100 for the full control effect; nearly all actives have a fitted effect of over 65% in size
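Using HEPG2 CAGA-GFP reporter cells at 1000 cells/well, we pinned test compounds, stimulated with recombinant TGF-beta (500 pg/mL final) and measured total well GFP after 18 h.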
TGFb CAGA inh: confirmation of TGF-b signaling inhibitors in HepG2 reporter cells | shares compounds with TGFb inhibitor | HepG2 CAGA-GFP TGF-b reporter, GFP fluorescence, 18 h; cells stimulated with TGF-beta, 500 pg/mL | Potency, µM (top dose mostly 46.1 µM), for the others: at the highest dose activity, negative = inhibition, most hits filed as inhibitors | 1,600 compounds, 63% hits; also: potency is read from the fitted curve at half-maximal effect; % is scaled to controls: 0 for no effect and ±100 for the full control effect; nearly all actives have a fitted effect of over 65% in size
HepG2 tox-2: toxic to HepG2 cells in TGF-b counterscreen; shares compounds with TGFb inhibitor; HepG2 CAGA-GFP viability, ATP luminescence, 18 h; cells stimulated with TGF-beta, 500 pg/mL; Potency, µM (highest dose often 46.1 µM), for the others: at the top dose activity, negative = cytotoxicity, actives largely listed as inhibitors; 1,600 compounds, 27% hits; AID 720535; also: potency is read from the fitted curve at half-maximal effect; % is scaled to controls: 0 for no effect and ±100 for the full control effect; nearly all actives have a fitted effect of over 70% in size
TGFb CCL64 inh: blocks TGF-b signaling in CCL64 reporter cells | 1,600 compounds, 41% hits | CCL64 CAGA-GFP reporter, TGF-b stimulated, GFP fluorescence, 18 h | shares compounds with TGFb inhibitor | Potency, µM (highest dose often 46.1 µM), inactives show at the highest dose activity, negative = inhibition, most hits filed as inhibitors; also: potency is read from the fitted curve at half-maximal effect; nearly all actives have a fitted effect of over 65% in size
COP TGFb inh: validation of TGF-b inhibitors in HepG2 COP promoter reporter. shares compounds with TGFb inhibitor. HepG2 COP-GFP TGF-b reporter, GFP fluorescence, 18 h; cells stimulated by added recombinant TGF-beta. Potency, µM (titrated, usually from 46.1 µM), for the others: at the top dose activity, negative = inhibition, usual class: inhibitors. 1,600 compounds, 3% hits. AID 720537; also: potency is read from the fitted curve at half-maximal effect; nearly all actives have a fitted effect of over 70% in size
An asterisk follows results filed as active; i = inactive; ? = inconclusive; nt = not tested or not shown; [ ] = another dose, or the depositor's remark. A selection: hits, their analogues and other compounds. The true share with any hit is near 5.7%. Unless noted, calls follow the shape of the dose curve; as a rule, active = well fitted curve in the direction sought with a large enough effect; inconclusive = small, poorly fitted or top-dose-only effect, or another doubt; inactive = no such curve, though single readings can be large; an effect the other way counts as inactive or inconclusive.

SMILES	IL-1B inflam inh	HepG2 tox-1	S2 tox	ATXN2 expr inh	TGFb inhibitor	TGFb CAGA inh	HepG2 tox-2	TGFb CCL64 inh	COP TGFb inh
CCn1ccc2cc(S(=O)(=O)N3CCCN(C(=O)NCCOC)CC3)ccc21	nt	2%	i	-1%	-7%	nt	nt	nt	nt
CCn1c(=O)c(C(=O)CN2CCN(S(=O)(=O)c3cc(C)ccc3C)CC2)c(N)n(Cc2ccccc2)c1=O	0	-14%	i	-23%	11µM*	12µM*	?	12µM*	66%
COc1ccc(/C=C/C(=O)c2ccccn2)cc1	?	-29%	?	21%	-9%	nt	nt	nt	nt
CNC(=O)c1ccc(C)c(-n2c(C)cc(OCc3ccc(F)cc3F)c(Br)c2=O)c1	nt	nt	nt	1%	nt	nt	nt	nt	nt
O=C(CCc1ccc(Oc2cc([N+](=O)[O-])cc([N+](=O)[O-])c2)cc1)NC1CCCC1	26	2%	?	nt	?	nt	nt	nt	nt
O=C(Nc1cccc(S(=O)(=O)Nc2ccccc2Cl)c1)c1ccc(Cl)nc1	7	-29%	i	-22%	13µM*	8.2µM*	-15%	-2%	10%
Cc1ccccc1-n1cc(CNC(=O)CN2Cc3ccccc3OC(C)C2)cn1 (centres undefined)	nt	nt	i	nt	nt	nt	nt	nt	nt
CC(C)CC(NS(=O)(=O)c1ccccc1)C(=O)O (centres undefined)	-8	0%	i	2%	24%	nt	nt	nt	nt
C[C@@H](C(=O)NCCc1ccccc1)N1C(=O)N2CCc3c([nH]c4ccccc34)[C@@]2(C)C1=O	7	-29%	?	1%	10µM*	16µM*	?	?	-2%
Cc1cccc(NC(=O)C2CCCN(S(=O)(=O)c3c(C)noc3/C=C/N(C)C)C2)c1C (centres undefined)	nt	-5%	?	3%	-4%	nt	nt	nt	nt
COc1ccc(OCC(=O)Nc2nnc(S(=O)(=O)N3CCc4ccccc43)s2)cc1	nt	-34%	i	7%	?	nt	nt	nt	nt
COc1ccc(C[C@H](N)C(=O)N[C@H]2[C@@H](O)[C@H](n3cnc4c(N(C)C)ncnc43)O[C@@H]2CO)cc1	-90*	-80%	0.71µM*	0.4µM*	3.2µM*	5.2µM*	2.1µM*	2.9µM*	?
CS(=O)(=O)c1ccc2nc(NC(=O)Nc3cccc(Cl)c3)sc2c1	-81*	-39%	?	-16%	2.2µM*	16µM*	?	?	21%
CC(=O)OC(C)(C)/C=C/C(=O)[C@](C)(O)C1[C@H](O)C[C@@]2(C)C3CC=C4C(C=C(O[C@@H]5O[C@H](CO)[C@@H](O)[C@H](O)[C@H]5O)C(=O)C4(C)C)[C@]3(C)C(=O)C[C@]12C (some centres undefined)	-16	-31%	?	0%	5µM*	5.2µM*	?	3.3µM*	3%
N#CC(c1cccc(Cl)c1)c1ccc2c(C(F)(F)F)cc(C(F)(F)F)nc2n1 (centres undefined)	-105*	-49%	5.6µM*	2.5µM*	1.3µM*	0.37µM*	1.3µM*	1.2µM*	15%
Cc1ccc(NC(=O)COC(=O)C2(c3ccc(Cl)cc3)CCCC2)cc1	?	-41%	?	?	10µM*	?	?	?	29%
O=C(Nc1ccccc1N1CCOCC1)c1cccc(F)c1	10	16%	i	-15%	10%	nt	nt	nt	nt
CN(C)c1ccc(/C=C/c2ccccn2)cc1	nt	-12%	nt	nt	20%	nt	nt	nt	nt
Cc1cc(N2CCN(C)CC2)ccc1NC(=O)c1c2c(nc3ccccc13)CCN(Cc1ccccc1)C2	-100*	10µM*	?	-29%[11.3 µM]	10µM*	3.3µM*	2.6µM*	8.2µM*	12µM*
CNC(=O)CN1C(=O)COc2ccc(S(=O)(=O)N3CCC(C)CC3)cc21	nt	-11%	i	5%	-3%	nt	nt	nt	nt
Oc1c(CN2CCCCC2)cc(Br)c2cccnc12	106	-46%	3.5µM*	4µM*	2.8µM*	21µM*	?	7.3µM*	19%
COc1cccc2c1C(=O)c1c(O)c3c(c(O)c1C2=O)C[C@](O)(C(C)=O)C[C@H]3O[C@@H]1C[C@@H](N)[C@@H](O)[C@@H](C)O1	?	-86%	?	?	1µM*	1µM*	0.52µM*	4.1µM*	?
Cc1ccc(Cl)cc1N1CCN(C(=O)c2cc3c(=O)[nH]c4ccccc4c3n2C)CC1	-15	-28%	?	-30%	?	?	?	-14%	20%
O=C(NC(=S)Nc1ccc([N+](=O)[O-])cc1O)C1CCCCC1	?	-36%	i	3%	11µM*	16µM*	?	19%	28%
O=C(Nc1cccc(C(F)(F)F)c1)Nc1ccc(N2CCCC2)c(S(=O)(=O)Nc2ccccc2Cl)c1	-71*	-56%	?	?	2.8µM*	4.1µM*	9.2µM*	5.2µM*	100%
SMILES	IL-1B inflam inh	HepG2 tox-1	S2 tox	ATXN2 expr inh	TGFb inhibitor	TGFb CAGA inh	HepG2 tox-2	TGFb CCL64 inh	COP TGFb inh
COc1ccc(CNC(=O)[C@@H]2CCCN2C(=O)[C@@H]2Cc3ccccc3CN2C(=O)OC(C)(C)C)cc1	-3	-7%	i	1%	11µM*	13µM*	-17%	12%	-6%
Cc1nc(OCC(C)C)c2sc3nc4c(cc3c2n1)COC(C)(C)C4	-26	-1%	i	61%	4%	nt	nt	nt	nt
Cc1ccc(OCC(=O)Nc2nonc2-c2ccc(Br)cc2)cc1C	nt	-45%	i	-25%	?	nt	nt	nt	nt
O=C1OCCN1C(=O)[C@H]1[C@H](c2ccc([N+](=O)[O-])cc2)C(c2cccc(Cl)c2)=NN1c1ccccc1	?	-8%	?	-2%	?	-27%	-18%	0%	-5%
CN(C)S(=O)(=O)c1ccc(Cl)c(NC(=O)CN2CCC(Cc3ccccc3)CC2)c1	2	-1%	i	-15%	?	13µM*	?	?	17%
CSc1ccc(Cn2c(C)c(C(=O)NCc3ccc(F)cc3)sc2=O)cc1	?	-18%	i	-34%	-6%	nt	nt	nt	nt
CC(C)OC(=O)n1c(=S)oc2ccccc21	6	-5%	i	-1%	-13%	nt	nt	nt	nt
